RmlCD inh mix: RmlC/RmlD inhibition, mixture screen; inhibition, % at 5.5 µM; 110,000 compounds, 0.39% hits; RmlC/RmlD coupled enzyme inhibition, 384-well mixture HTS; AID 1532; in the data active = inhibition above about 30%, passing the limit was not always enough; inconclusive = no clear call, values can overlap the other calls
HIV RNase H inh-1: inhibitors of HIV-1 reverse transcriptase RNase H. RT-RNase H RNA/DNA duplex cleavage, fluorescence. P04585. 65,000 compounds, 1.9% hits. inhibition, % at 10 µM; in the data active = inhibition above about 50%
HIV RNase H inh-2: confirmation of HIV-1 reverse transcriptase RNase H inhibitors | shares compounds with HIV RNase H inh-1 | Recombinant RT RNase H, fluorescent RNA/DNA duplex cleavage | inhibition, % at 10 µM | 1,000 compounds, 39% hits | AID 651; in the data active = inhibition above about 48%; inconclusive = no clear call, values can overlap the other calls
Large screens that a line does not name were inactive (follow-up assays come after a bar, where shown). This is one part of a sample in which hits are shown more often than they occur.

O=C1C2C3C=CC(CO)(O3)C2C(=O)N1c1ccccc1-c1ccccc1 (configuration not stated)	HIV RNase H inh-1 61 | HIV RNase H inh-2 inactive
Cc1nc2ccc(NC(=O)c3cccc(S(=O)(=O)N4CC(C)OC(C)C4)c3)cc2s1 (configuration not stated)	none (no result: HIV RNase H inh-1)
O=C(O)C[C@@H](O)C(=O)O	none (no result: HIV RNase H inh-1)
CN1CCN(Cc2c(O)c(Cl)cc3c(-c4ccccc4)cc(=O)oc23)CC1	none
CCOc1ccc(C2C(C#N)=C(N)SC(N)=C2C#N)cc1OCC	none
c1ccc(Cc2nn3c(Cn4nnc5ccccc54)nnc3s2)cc1	HIV RNase H inh-1 74 (no result: RmlCD inh mix) | HIV RNase H inh-2 68
O=C(Nc1ccccc1)N1CCCC(c2nc(-c3ccc(F)cc3)no2)C1 (configuration not stated)	none (no result: HIV RNase H inh-1)
Cn1nc(-c2ccc(C(=O)Nc3cccc(Cl)c3)cc2)c2ccccc2c1=O	none (no result: HIV RNase H inh-1)
Cc1ccc(C)n1-c1cccc(C(=O)O)c1	HIV RNase H inh-1 71 | HIV RNase H inh-2 inconclusive
Cc1ccccc1NC(=S)NNC(=O)c1csc2c1CCC(C)C2 (configuration not stated)	none (no result: HIV RNase H inh-1)
CCN(CC)c1ccc2cc(-c3nc4ccccc4n3C)c(=O)oc2c1	none
CC1Oc2cc3oc4c(O)c(O)ccc4c(=O)c3c(O)c2C1(C)C (configuration not stated)	none (no result: HIV RNase H inh-1)
Cn1c(-c2ccc3c(c2)OCO3)cnc1NCc1ccccc1	none
Cc1ccccc1NC(=O)c1c(O)c2cccc3c2n(c1=O)CC3	HIV RNase H inh-1 52 (no result: RmlCD inh mix) | HIV RNase H inh-2 97
Cc1cccn2c(=O)c3cc(C(=O)NCc4ccco4)c(=N)n(CCOCCO)c3nc12	none
CCOC(=O)C1=C(C)N(CCC(=O)O)C(=O)NC1c1ccccc1Cl (configuration not stated)	none (no result: HIV RNase H inh-1)
Cc1cccn2c(=O)c3cc(C(=O)NCCCN4CCCC4=O)n(C)c3nc12	none
CCOC(=O)c1c(NC(=O)c2nn(CC)cc2Br)sc2c1CCCCC2	HIV RNase H inh-1 88 | HIV RNase H inh-2 inactive
Cc1ccc(-c2cc(C(F)F)n3ncc(C(=O)NCc4ccco4)c3n2)cc1	HIV RNase H inh-1 70 | HIV RNase H inh-2 74
Cc1cc(NCCCN(C)C)n2nc(-c3cccs3)cc2n1	none (no result: HIV RNase H inh-1)
N#CC1=C(N)SC(N)=C(C#N)C1c1cccc(Oc2ccccc2)c1	HIV RNase H inh-1 70 | HIV RNase H inh-2 inactive
Cc1nnc2sc(-c3ccc(NC(=O)c4cccnc4)cc3)nn12	none (no result: RmlCD inh mix)
CCn1c(COc2ccccc2)nnc1SCC(=O)NC1CCCCC1	HIV RNase H inh-1 63 | HIV RNase H inh-2 inactive
O=S(=O)(c1ccc2c(c1)OCCO2)N1CCC(n2nnc3cc(F)ccc32)CC1	none
CCCCN1C(=S)NC[C@@H]1Cc1ccc(O)cc1	none (no result: HIV RNase H inh-1)
O=C(OCN1C(=O)c2ccccc2C1=O)C1CCCCC1	none
CCOC(=O)c1cc2sccc2n1CC(=O)O	none (no result: HIV RNase H inh-1)
Brc1ccccc1-c1nnc2sc(Cc3ccccc3)nn12	none
N#Cc1c(C(F)(F)F)cc(-c2ccccc2)nc1SCC(=O)Nc1sc2c(c1C#N)CCC2	none (no result: HIV RNase H inh-1)
CC(=O)/C(=C/N(C)C)Sc1ccc(C)cc1	none (no result: HIV RNase H inh-1)
CS/C(=N\S(=O)(=O)c1cccs1)NC(=O)CSc1nc2ccccc2s1	HIV RNase H inh-1 73 | HIV RNase H inh-2 inactive
COC(=O)c1oc2ccc(Br)cc2c1NC(=O)CN1CCN(C)CC1	none
COc1ccc(-c2cc(C(F)(F)F)n3nc(C(=O)NCc4ccco4)c(Cl)c3n2)cc1	none (no result: HIV RNase H inh-1)
N#CC1=C(C2CC2)CC(c2ccccc2)C(C#N)=C1N (configuration not stated)	none
COc1cccc(O[C@@H]2O[C@@H]3COC(C)(C)O[C@H]3[C@H](O)[C@H]2NC(C)=O)c1	none (no result: HIV RNase H inh-1)
COc1ccc(CC2NCCC3=CC(=O)CCC32)cc1O (configuration not stated)	none (no result: HIV RNase H inh-1)
N#Cc1ccc(-c2cccnc2)nc1SCC(=O)Nc1sc2c(c1C#N)CCC2	HIV RNase H inh-1 90 | HIV RNase H inh-2 inactive
Cc1cc(NCC(C)C)n2ncnc2n1	none (no result: HIV RNase H inh-1)
CC1(c2nnc(-c3cccc(Cl)c3)o2)CC(c2ccc(F)cc2)=NO1 (configuration not stated)	none (no result: HIV RNase H inh-1)
Cc1cccc(Nc2ncc3c(n2)CC(C)CC3=O)c1 (configuration not stated)	none
O=C(O)C1Sc2[nH]c(=O)sc2C2c3cc(Cl)ccc3OC(=O)C12 (configuration not stated)	HIV RNase H inh-1 72 | HIV RNase H inh-2 inactive
O=C(c1ccc(Cl)c(Cl)c1)N1CCC(=O)N(C(COCc2ccccc2)Cc2ccccc2)CC1 (configuration not stated)	none (no result: HIV RNase H inh-1)
CCOc1ccc(S(=O)(=O)Nc2cc(Sc3ncn[nH]3)c3oc(=O)sc3c2)cc1	HIV RNase H inh-1 88 | HIV RNase H inh-2 38
O=C(C1=C[C@@H](c2ccccc2)C[C@@H](OCCCCO)O1)N1CCOCC1	none (no result: HIV RNase H inh-1)
COC1(OC)N=C(N)C2(C#N)C(c3cccc(Oc4ccccc4)c3)C12C#N (configuration not stated)	none
COc1ccc(OC)c(C2CC(=O)N3CN(c4ccccc4)CSC3=C2C#N)c1 (configuration not stated)	none
CCCCN1C(=O)NC2NC(=O)NC21 (configuration not stated)	none (no result: HIV RNase H inh-1)
O=C(/C=N/O)NCCN1CCCCC1	HIV RNase H inh-1 71 | HIV RNase H inh-2 inactive
O=C(CCS(=O)(=O)c1cccc2nsnc12)NCc1ccccc1Cl	none (no result: HIV RNase H inh-1)
C#CCOCCOCCOCCNc1nc(N2CCN(C(=O)[C@H](CCCCN)n3cc(C(N)CO)nn3)CC2)nc(N2CCN(C(=O)[C@H](CCCCN)n3cc(C(N)COC(=O)C(F)(F)F)nn3)CC2)n1 (some centres not stated)	none (no result: HIV RNase H inh-1)
CCOC(=O)c1c(NC(=O)c2ccc(-n3cnnn3)cc2)sc2c1CCCC2	HIV RNase H inh-1 86 (no result: RmlCD inh mix) | HIV RNase H inh-2 96
CCOC(=O)c1sc(NC(=O)CSc2n[nH]c(-c3ccccc3)n2)c(C#N)c1C	HIV RNase H inh-1 83 (no result: RmlCD inh mix) | HIV RNase H inh-2 62
Cc1cnc(C(=O)Nc2ccc3c(c2)CCC3)cn1	none
CC1(c2nnc(Cc3ccccc3)o2)CC(c2ccncc2)=NO1 (configuration not stated)	none (no result: HIV RNase H inh-1)
CCC(C)NS(=O)(=O)c1ccc(OCC(=O)N2CCC(C)CC2)cc1 (configuration not stated)	none (no result: HIV RNase H inh-1)
COc1ccc(CNC(=O)C(=O)NCC2OCCN2S(=O)(=O)c2ccc3c(c2)OCCO3)cc1 (configuration not stated)	none (no result: HIV RNase H inh-1)
COc1ccc(C(=O)NCC23C=CC(O2)C2C(=O)N(Cc4ccccc4)C(=O)C23)cc1 (configuration not stated)	none
Cc1ccc(-c2cc(C(=O)NCCCn3ccnc3)c3cc(Br)ccc3n2)o1	HIV RNase H inh-1 78 | HIV RNase H inh-2 inactive
CCOC(=O)c1cc2sccc2n1CC(=O)N1c2ccccc2CC1C (configuration not stated)	HIV RNase H inh-1 57 | HIV RNase H inh-2 inconclusive
CCCc1cc(C(N)=O)c(NC(=O)C2CCCO2)s1 (configuration not stated)	HIV RNase H inh-1 76 | HIV RNase H inh-2 64
CCOC(=O)c1c(NC(=O)CSc2nnc(C)s2)sc2c1CCCCC2	none (no result: HIV RNase H inh-1)
CCOC(=O)c1c(NC(=O)c2noc3c2CCCC3)sc2c1CCCC2	none (no result: RmlCD inh mix)
Cc1ccc(-c2cc(C(F)(F)F)n3ncc(C(=O)NCc4ccco4)c3n2)cc1	HIV RNase H inh-1 63 | HIV RNase H inh-2 inactive
Cc1cc(C)c(C(=O)C2OC(=O)C(C)(C)C(=O)C2(C)C)c(C)c1 (configuration not stated)	none (no result: HIV RNase H inh-1)
Cc1cc2cc(C(c3nnnn3CC3CCCO3)N3CCCc4ccccc43)c(=O)[nH]c2cc1C (configuration not stated)	HIV RNase H inh-1 52 | HIV RNase H inh-2 inactive
COc1ccc(S(=O)(=O)Nc2cc(C(C)C)c(O)cc2C)cc1	none
O=C(COC(=O)C1COc2ccccc2O1)NC(=O)NC1CCCC1 (configuration not stated)	none
Nc1nnnn1/N=C/c1ccc(O)cc1	none (no result: HIV RNase H inh-1)
O=C(OCc1ccccc1)c1cn(-c2ccccc2)nc1-c1ccncc1	none (no result: HIV RNase H inh-1)
CCOC(=O)C(=O)Nc1nnc(CCc2ccccc2)s1	none (no result: HIV RNase H inh-1)
